Assay results reported in PubChem BioAssay (NCATS).
Results filed as inconclusive are left out. Where a call stands in place of a potency, no number is given. Activity calls are given as the source filed them. Calls come from the whole dose curve; as a rule, active = well fitted curve in the direction sought with a large enough effect; inconclusive = small, poorly fitted or top-dose-only effect, or another doubt; inactive = no such curve, though single readings can be large; an effect the other way counts as inactive or inconclusive.

Assays:
[1] = system: Zika virus NS2B-NS3 protease; test: Primary screen GU AMC qHTS for Zika virus inhibitors (AID 1347154); conditions: Zika NS2B-NS3 unlinked protease, AMC fluorogenic substrate; series mostly up to 54.1 µM; note: nearly all actives have a fitted effect of over 70% in size
Method in brief: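 Unlinked Zika NS2B hydrophilic domain/NS3 protease domain noncovalent complex (25 nM final) in 10 mM Tris-HCl pH 8.0, 0.01% Tween 20, with AMC peptide substrate. Fluorescence (ex 340, em 450 nm) change over 15 min, room temperature; percent inhibition fitted to 4-parameter Hill equation.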

[2] = system: Zika virus NS2B-NS3 protease (unlinked complex); test: Primary screen GU Rhodamine qHTS for Zika virus inhibitors: Unlinked NS2B-NS3 protease assay (AID 1347159); conditions: Recombinant ZIKV NS2B-NS3 protease, Rhodamine110 substrate fluorescence; series mostly up to 107 µM; note: nearly all actives have a fitted effect of over 60% in size
Method in brief: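 Buffer 10 mM Tris-HCl pH 8.0, 0.01% Tween 20. Unlinked protease 25 nM; compound preincubation 15 min, RT, protected from light. Substrate Rhod110, 1.5 microM; ~15% conversion in 15 min.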

[3] = system: Zika virus NS2B-NS3 protease (linked construct); test: Primary screen NINDS Rhodamine qHTS for Zika virus inhibitors (AID 1347160); conditions: purified NS2B-NS3 protease, Rhodamine110 substrate fluorescence; series mostly up to 57.1 µM; note: nearly all actives have a fitted effect of over 55% in size
Method in brief: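 Aprotinin served as in-plate control. Conditions: 25 nM linked NS2B-NS3, pH 8.0 Tris buffer, titrated compounds, 15 min preincubation and 15 min reaction with 1.5 microM Rhod110 substrate at room temperature.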
Potency is the fitted concentration of half-maximal effect.

Row | SMILES | Potency [1] | Potency [2] | Potency [3]
1 | Cc1ccnc(NS(=O)(=O)c2ccc(NC(=O)Nc3ccc(S(=O)(=O)Nc4nccc(C)n4)cc3)cc2)n1 | 24.1 µM (active) | inactive | –
2 | CN(C(=O)c1ccc(F)cc1C(F)(F)F)C1CCN(c2nnc(-c3ccnn3C)c3ccccc23)CC1 | inactive | inactive | inactive
3 | C[C@H](NC(=O)Cc1cc(F)cc(F)c1)C(=O)N[C@@H]1C(=O)N(C)c2ccccc2-c2ccccc21 | inactive | – | inactive
4 | O=c1[nH]c(-c2ccc(C(F)(F)F)cc2)nc2c1CSCC2 | inactive | inactive | inactive
5 | COc1ccccc1[C@H](c1cccc2ccccc12)[C@@](C)(C#N)C(=O)N1CCC(c2cccc(C(F)(F)F)c2)CC1 | inactive | inactive | inactive
6 | COc1ccc(CCN2CCN(CCCc3ccccc3)CC2)cc1OC | inactive | inactive | inactive
7 | CC1(C)Cc2c(-c3ccccc3)c(-c3ccc(Cl)cc3)c(CC(=O)O)n2C1 | – | 10 µM (active) | –
8 | O=C(Nc1cccnc1)N1CCC(Cc2cccc(Oc3ccc(C(F)(F)F)cn3)c2)CC1 | inactive | – | inactive
9 | O=C(Nc1ccc(F)c(C(F)(F)F)c1)Nc1nnc(-c2ccncc2)s1 | inactive | 8.91 µM (active) | 2.82 µM (active)
10 | S=C(NCc1ccc2c(c1)OCO2)N1CCN(c2ncnc3c2oc2ccccc23)CC1 | – | inactive | inactive
11 | CN(C)c1ccc(Nc2nc(N)n(C(=O)c3c(F)cccc3F)n2)cc1 | inactive | inactive | inactive
12 | CC1(C)CNc2cc(NC(=O)c3cccnc3NCc3ccncc3)ccc21 | inactive | inactive | inactive
13 | Cc1cc(Nc2nc(N[C@@H](C)c3ncc(F)cn3)ncc2Cl)n[nH]1 | inactive | inactive | inactive
14 | CC[C@H](Nc1ncnc2nc[nH]c12)c1nc2cccc(F)c2c(=O)n1-c1ccccc1 | – | – | inactive
15 | CC[C@@H](C)[C@H](NC(=O)[C@H](CC1CCCCC1)NC(=O)c1ccno1)C(=O)N1CCC2(CCc3ccccc32)CC1 | inactive | – | inactive
16 | CNC(=O)c1ccc(C)c(-n2c(C)cc(OCc3ccc(F)cc3F)c(Br)c2=O)c1 | inactive | inactive | inactive
